tim23-1 inh: inhibits growth of tim23-1 mutant yeast; S. cerevisiae tim23-1 growth, BacTiter-Glo luminescence, 24 h; inhibition, % at 20 µM; hit rate 1.3% among 330,000;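 active = growth inhibition of the mutant yeast at or above 50%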;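 also: temperature-sensitive mutant grown at 25 °C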
TIM10 inh: inhibits growth of TIM10 yeast strain; inhibition, % at 10 µM; AID 463195; S. cerevisiae TIM10 strain growth, BacTiter-Glo luminescence, 24 h; hit rate 1.4% among 330,000;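 active = inhibition of 40% or more at the single tested concentration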;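 also: wild-type TIM10 isogenic control strain grown at permissive 25 °C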
MPTP inh: blocks calcium-induced mitochondrial swelling. hit rate 1.4% among 360,000. isolated mouse mitochondria, Ca2+ swelling absorbance, 30 min. inhibition, % at 10 µM. AID 602449;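 active = inhibition of 50% or more, scaled per plate between neutral and stimulator controls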
Mdm2-MdmX inh: human Mdm2/MdmX binding inhibition; O15151+Q00987; SaOS-2 split-luciferase Mdm2/MdmX complementation, luminescence; inhibition, % at 8 µM; hit rate 3% among 330,000; AID 485346;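 active = inhibition of at least 50% at 8 µM in the primary screen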
tim10-1 inh: tim10-1 yeast growth inhibition; S. cerevisiae tim10-1 ts strain growth, BacTiter-Glo, 24 h; inhibition, % at 20 µM; hit rate 2.2% among 330,000; AID 463190;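 active = inhibition of at least 40%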;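 also: mutant grown at 25 °C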
tim23-1 conf: confirmation of tim23-1 mutant yeast growth inhibitors. AID 463218. shares compounds with tim23-1 inh. inhibition, % at 20 µM. hit rate 83% among 4,400. S. cerevisiae tim23-1 growth, BacTiter-Glo luminescence, 24 h;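 active = inhibition above about 39% in either of two replicate wells at 20 µM, limit read from the data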;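 also: temperature-sensitive tim23-1 mutant grown at 25 °C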
Numbers stand for hits; . = inactive; / = no result given. Most compounds without a hit are left out; they make up all but 6.3% or so of the library.

SMILES	tim23-1 inh	TIM10 inh	MPTP inh	Mdm2-MdmX inh	tim10-1 inh	tim23-1 conf
O=C(Cc1cccc(NC(=O)C2CCCN(C(=O)CCc3ccccc3)C2)c1)Nc1ccc(C(=O)N2CCCCC2)cc1 (centres undefined)	/	/	.	/	/	/
CCOC(=O)C1(C)CCN1C(=O)c1ccc(C(=O)OC)cc1 (centres undefined)	/	/	.	/	/	/
O=C(Nc1ccc2c(c1)OCCO2)c1cccc(Br)c1	56.0	.	.	.	.	57.9
C=CCn1cnc2c(c1=O)c1nc3ccccc3nc1n2/N=C/c1ccccn1	/	/	.	/	/	/
COc1ccc(N2C(=O)N3[C@H](c4ccc(Cl)cc4)[C@@H]4C(=O)N(C5CCCCC5)C(=O)[C@@H]4[C@]3(Cc3ccc(Cl)cc3)C2=O)cc1	.	.	.	.	.	/
CC(=O)Nc1cc2ccccc2oc1=O	.	.	.	.	.	/
COc1ncnc2c1ncn2CCCN1CCN(C(=O)C2CC2)CC1	/	/	.	/	/	/
COc1ccc(OC)c(N2C(=O)c3ccccc3C2c2nnnn2-c2ccc3c(c2)OCCO3)c1 (centres undefined)	/	/	.	/	/	/
CCCSC1=C(C#N)C(c2ccccc2C)CC(=O)N1 (centres undefined)	51	.	.	.	.	44
Cc1ccc(OCc2cc(C(=O)NC3CCCCC3)no2)cn1	51	.	.	.	.	57
Cc1ccc(F)c(S(=O)(=O)NC(=O)C2(C)CCN2C(=O)CCC2CCCC2)c1 (centres undefined)	/	/	.	/	/	/
CN(Cc1ccccc1)Cc1cc(=O)oc2ccc3ccccc3c12	/	/	.	/	/	/
O=C(/C=C\Nc1cccc(F)c1)c1cccs1	53	.	.	.	.	51
CCN(CC)S(=O)(=O)c1csc(C(=O)NC2CCCCC2)c1	96.1	.	.	.	.	.
O=C(NCc1ccccc1)c1ccc2nc(N3CCOCC3)sc2c1	.	.	.	.	.	/
Cc1cnn(-c2nc(-c3ccccc3)cc(-c3ccccc3)n2)c1	52	.	.	.	.	56
Cc1cc(C)nc(SCC(=O)c2cc3ccccc3oc2=O)n1	50	.	.	.	.	43
Cc1cc(Nc2ccccc2)nc2cc(O)ccc12	64.7	.	.	.	.	.
N=C1/C(=C\c2coc3ccccc3c2=O)C(=O)N=C2SC=CN12	64.8	.	.	.	.	70.9
CC(=O)c1ccc(N2CCN(C(=S)Nc3cccc(Cl)c3)CC2)cc1	96.2	.	.	.	.	.
O=C(c1ccccc1)c1ccc(O)c(O)c1O	/	/	.	/	/	/
C=CCNC(=O)c1n[nH]c2c1CC(C(C)(C)CC)CC2 (centres undefined)	52.8	.	.	.	.	55.8
CCc1nc2c(OCC(=O)C(C)(C)C)cccn2c1N(C=O)Cc1ccc(OC)cc1	/	/	.	/	/	/
Cc1cccc(C)c1OCC(=O)Nc1cccc(NC(=O)c2ccco2)c1	56	.	.	.	.	49
O=C(Nc1ccccc1)OC1CCC2CC1CCC2OC(=O)Nc1ccccc1 (centres undefined)	53	.	.	.	.	.
SMILES	tim23-1 inh	TIM10 inh	MPTP inh	Mdm2-MdmX inh	tim10-1 inh	tim23-1 conf
O=C(N/N=C/c1ccccn1)c1ccc(Cl)c(Cl)c1	61.5	.	.	.	.	49.1
O=S(=O)(Cc1ccc(Cl)cc1)Nc1ccc2c(c1)OCO2	59	.	.	.	.	49
CCCNC(=O)c1n[nH]c2c1CC(C(C)(C)CC)CC2 (centres undefined)	57.3	.	.	.	.	58.2
Cc1cc(C)n(-c2nc3ccccc3c(=O)n2OCc2ccc(Cl)cc2)n1	52	.	.	.	.	51
O=c1oc(-c2cccs2)nc2ccc(Br)cc12	67.0	.	.	.	.	.
CSc1ccc(S(=O)(=O)NC2CCCCCC2)cc1	53.4	.	.	.	.	48.4
CCOC(=O)c1nnc(-c2ccccc2)nc1Oc1ccccc1Cl	53.2	.	.	.	.	55.6
COc1ccc(S(=O)(=O)N(C)C[C@H]2OCc3cnnn3CCCC(=O)N([C@@H](C)CO)C[C@H]2C)cc1	/	/	.	/	/	/
O=C(CSc1cccs1)Nc1ccc2ccccc2c1	54.9	.	.	.	.	57.3
O=C(NC1CCCC1)c1c(O)nc2sccn2c1=O	56	.	.	.	.	.
Nc1nnnn1/N=C/C=C/c1ccccc1	.	.	.	.	.	/
O=[N+]([O-])c1ccc2[nH]nc(-c3ccccc3)c2c1	59	.	.	.	.	.
CC1(C(=O)NCc2ccco2)CCN1C(=O)C1(c2ccccc2)CC1 (centres undefined)	/	/	.	/	/	/
C=Cc1cccc(NC(=O)c2ccc(NC(=O)c3ccco3)cc2)c1	51	.	.	.	.	38
CN(C(=O)COC(=O)C12CC3CC(CC(Cl)(C3)C1)C2)c1ccccc1	56	.	.	.	.	44
O=C(Cn1c(-c2ccccc2)noc1=O)Nc1ccc(N2CCCCCC2)cc1	51	.	.	.	.	42
CC(C)(C)c1ccc(C(=O)NC(=S)Nc2sc3c(c2C#N)CCC3)cc1	.	.	.	.	.	/
CN1c2ccsc2/C(=N/Nc2ccccc2)CS1(=O)=O	53	.	.	.	.	.
CCOc1ccc(NC(=S)/C(=C(\[O-])c2ccc(C)c([N+](=O)[O-])c2)[n+]2ccccc2)cc1	.	.	.	.	.	/
Cc1cc(-c2nnc(CCC(=O)NCC(C)c3ccccc3)o2)no1 (centres undefined)	.	.	.	.	.	/
O=c1c2ccc([N+](=O)[O-])cc2ncn1CCOc1ccc(Cl)cc1	62	.	.	.	.	65
O=C(Nc1ccc(Br)c(Cl)c1)C1CC1	62.6	.	.	.	.	55.9
Cn1nc(-c2ccccc2F)c2cc(C(=O)Nc3ccc4c(c3)OCCO4)sc21	54.4	.	.	.	.	55.2
CCCOc1ccc(-c2c(C(=O)N/N=C(\C)c3cccnc3)nnn2-c2nonc2N)cc1	.	.	.	.	.	/
COc1ccc(NC(=O)Cc2ccccc2)cn1	.	.	.	.	.	/
SMILES	tim23-1 inh	TIM10 inh	MPTP inh	Mdm2-MdmX inh	tim10-1 inh	tim23-1 conf
COc1ccc(C(C[N+](=O)[O-])c2c(-c3ccccc3)cc3ccccn23)cc1OC (centres undefined)	50.0	.	.	.	.	61.8
COc1ccc(-c2c(C)nn3c(N4CCCCCC4)cc(C)nc23)cc1OC	54	.	.	.	.	57
O=C(C[n+]1cc(-c2ccccc2)n2c1CCCCC2)c1ccc(Cl)cc1	.	.	.	.	.	/
COc1ccc(S(=O)(=O)NC(=O)C2(C)CCN2C(=O)COc2ccc(Cl)cc2)cc1OC (centres undefined)	/	/	.	/	/	/
COc1ccc(C2CC(=O)Oc3cc(C)c(Cl)cc32)cc1 (centres undefined)	53	.	.	.	.	40
COc1ccc2nc(Nc3ccccc3)sc2c1	55.8	.	.	.	.	.
N#C/C(=C\c1ccc(OCc2ccccc2)cc1)C(N)=O	62.6	.	.	.	.	52.0
O=C1c2ccccc2C(=O)N1CC1c2ccccc2CCN1C(=O)C1CCCCC1 (centres undefined)	.	.	.	.	.	/
O=C1N=C(N2CCCCC2)SC1=C1CCCCC1	.	.	.	.	.	/
S=c1[nH]c(-c2ccccc2)cn1/N=C/c1ccncc1	.	.	.	.	.	/
